gsp agonist – activates gsp, the McCune-Albright syndrome mutation; gsp mutant cells, cAMP HTRF, 30 min; Potency, µM (series often up to 76.9 µM), for the others: at the top dose activation (cAMP increase), most hits filed as activators; 0.13% of 340,000 active; AID 624287; active means well fitted activation curve with a large enough effect; inconclusive means small, poorly fitted or top-dose-only effect, or another doubt; inactive means no such curve, though single readings can be large or run the other way; cell line not stated here;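 further: phosphodiesterase inhibitor Ro 20-1724 added with compounds to block cAMP breakdown; nearly all actives have a fitted effect of over 60% in size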
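Cells in DMEM/10% FBS with G418 were pretreated with compounds in DMSO plus […] (300 uM stock) for 30 min at 37C. cAMP was measured by HTRF (cAMP-d2 plus anti-cAMP antibody-K) after 30 min at room temperature.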
ALOX12 inh – inhibitors of human 12S-lipoxygenase ALOX12; P18054; purified 12hLO, xylenol orange hydroperoxide absorbance; Potency, µM (top dose mostly 108 µM), without a hit: at the highest dose activity change, negative = inhibition, usual class: inhibitors; 1.1% of 580,000 active; further: on the % scale 0 is the no-effect control and ±100 the full control effect
Target sequence (P18054 whole entry, looked up): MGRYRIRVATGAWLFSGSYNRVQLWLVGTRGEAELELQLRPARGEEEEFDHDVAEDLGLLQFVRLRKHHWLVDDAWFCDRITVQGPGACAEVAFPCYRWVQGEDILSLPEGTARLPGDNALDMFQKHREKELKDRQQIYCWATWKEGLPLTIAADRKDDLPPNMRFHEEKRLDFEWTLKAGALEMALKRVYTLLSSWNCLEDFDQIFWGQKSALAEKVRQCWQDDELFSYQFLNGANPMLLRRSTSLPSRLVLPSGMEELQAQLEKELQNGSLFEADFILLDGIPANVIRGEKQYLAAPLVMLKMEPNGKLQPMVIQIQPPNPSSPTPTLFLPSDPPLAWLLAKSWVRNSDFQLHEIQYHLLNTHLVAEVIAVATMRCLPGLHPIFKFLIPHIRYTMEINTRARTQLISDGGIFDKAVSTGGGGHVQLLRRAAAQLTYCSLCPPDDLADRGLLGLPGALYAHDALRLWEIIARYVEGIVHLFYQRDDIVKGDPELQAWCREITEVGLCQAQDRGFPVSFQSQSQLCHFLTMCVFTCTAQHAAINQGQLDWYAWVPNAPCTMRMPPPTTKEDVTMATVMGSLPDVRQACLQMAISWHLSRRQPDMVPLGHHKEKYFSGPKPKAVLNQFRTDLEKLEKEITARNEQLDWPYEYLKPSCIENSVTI
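Purified human 12hLO (150 nM final) in 25 mM Hepes, 0.01% Triton X-100, pH 7.0 was preincubated 15 min at room temperature with compound. Then 40 uM arachidonic acid was added, 30 min. Hydroperoxide was read by Fe-XO absorbance ratio 573/405 nm.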
Mito fusion yeast – blocks mitochondrial division or promotes mitochondrial fusion; S. cerevisiae fusion-defective mutant growth rescue, CellTiterGlo 48 h; Potency, µM (top dose mostly 46.1 µM), for the others: at the highest dose growth rescue (activation), actives largely listed as activators; 0.23% of 320,000 active; further: % of control where 0% means no effect; nearly all actives have a fitted effect of over 45% in size
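Growth-rescue viability read-out: after 48 h at the non-permissive 37C in glycerol/ethanol YPEG, yeast mitochondrial fusion mutants are measured by CellTiterGlo luminescence; compounds (23 nl pinned per well) restoring growth score as division inhibitors or fusion activators.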
gsp antag – antagonizes gsp, the McCune-Albright syndrome mutation; gsp-mutant cells, cAMP HTRF, 30 min; Potency, µM (top dose mostly 76.9 µM), without a hit: at the top dose activity change, negative = inhibition, actives largely listed as inhibitors; 0.4% of 340,000 active; calls by dose curve; cell line not stated here;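 further: intracellular cAMP measured with PDE inhibitor Ro 20-1724 present during compound exposure; on the % scale 0 is the no-effect control and ±100 the full control effect; nearly all actives have a fitted effect of over 65% in size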
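G418-selected cells were plated in DMEM/10% FBS for 16-24 h at 37C, then treated with compounds plus the PDE inhibitor […] (300 uM solution added) for 30 min at 37C. Intracellular cAMP was measured by HTRF after 30 min lysis at room temperature.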
FUS yeast rescue – FUS proteinopathy suppression in yeast. S. cerevisiae FUS-expressing, growth rescue, OD600, 24 h. Potency, µM (doses to about 76.6 µM), actives largely listed as activators. 0.24% of 390,000 active. AID 1347120;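 further: plate controls were DMSO vehicle for no effect and reference control for full effect; nearly all actives have a fitted effect of over 55% in size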
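Cultures pregrown in 2.5% raffinose medium are shifted to minimal medium containing 2% galactose to express toxic FUS. Compounds are tested at several concentrations. After 24hr at 30C, growth is quantified at 600 nm absorbance.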
Numbers without * were called inactive; i = inactive; ? = inconclusive; . = no result shown; [ ] = dose if it differs, or a comment. Hits are enriched below; roughly 1.6% of the tested compounds scored in any of these assays. Unless noted, the call rests on the fitted dose curve; in most records, active means well fitted curve in the direction sought with a large enough effect; inconclusive means small, poorly fitted or top-dose-only effect, or another doubt; inactive means no such curve, though single readings can be large; an effect the other way counts as inactive or inconclusive. Potency means the concentration at half of the fitted maximal effect.

SMILES	gsp agonist	ALOX12 inh	Mito fusion yeast	gsp antag	FUS yeast rescue
O=C1c2ccccc2C(=O)N1CCCc1c[nH]c2ccc(Cl)cc12	-54%	-1%	18µM*	-9%	.
O=C(Cn1nc(-c2ccccc2)ccc1=O)Nc1ccc(N2CCN(C(=O)c3cccs3)CC2)cc1	-21%[15.4 µM]	2%	-6%	-1%	8.9µM*
O=C(NCc1ccccc1)c1cccc2cccnc12	.	40%	.	.	.
COCC(=O)n1nc(NCc2ccc(F)cc2)nc1NCc1ccc(F)cc1	.	-13%	.	.	.
CCc1c(C)sc(NC(=O)C(F)(F)C(F)(F)C(F)(F)C(F)(F)F)c1C#N	.	10µM*	.	.	.
O=C(N[C@@H]1CN(Cc2cccc(F)c2)C[C@H]1CO)c1ccccc1	.	-6%	.	.	.
COc1cc(/C=C2/C(=O)NN(c3cccc(C)c3)C2=O)ccc1OC(=O)c1ccco1	-1%	35µM*	-4%	25%	i
COc1ccccc1-c1nnc2sc(-c3ccc4ccccc4n3)nn12	.	0%	.	.	.
O=C(CSc1nnc(-c2ccncc2)n1Cc1ccco1)Nc1nc(-c2ccccc2)cs1	-7%	?	5%	35µM*	i
COc1cccc(Nc2nc(-c3ccccc3)no2)c1	.	40µM*	.	.	.
CC(=O)Nc1ccc(/C(N=Nc2ccccc2)=N/N=C(N)N)cc1	-14%	40µM*	.	-10%	.
COc1ccc(C(=O)O)c(Br)c1	.	-29%	.	.	.
CN(C(=O)CN1CCN(c2ccc([N+](=O)[O-])c3cnccc23)CC1)c1ccccc1	.	-9%	.	.	.
Cc1ccc2cc(CN(Cc3nnnn3C3CCCCC3)CC3CCCO3)c(=O)[nH]c2c1 (configuration not stated)	0%	?	7%	-29%	?
O=C(NCc1cccc(Cl)c1)c1ccc(-n2cncn2)c2ccoc12	.	-15%	.	.	i
CCN(Cc1ccccc1)C(=O)Cn1c(=O)c2c(ncn2C)n(C)c1=O	.	19%	.	.	.
O=C(OCC1C(COC(=O)c2ccccc2Cl)C1(Cl)Cl)c1ccccc1Cl (configuration not stated)	.	-31%	.	.	.
COc1ccc2c(C(F)(F)F)cc(=S)[nH]c2c1	.	35µM*	.	.	.
C=CCN(C(=O)CN1CCC(CN2CCOCC2)CC1)c1ccccc1	.	6%	.	.	.
O=C(CN1C(=O)CCC1=O)Nc1ccc(Br)cc1	-1%	45µM*	2%	9%	i
CCC(C)C(=O)NCc1cccc(COC(C)C)c1 (configuration not stated)	.	19%	.	.	.
COc1ccc(CN2CCn3c(nnc3C3CCNCC3)C2)cc1	.	10%[6.33 µM]	.	.	.
Cc1ccn(CCC(=O)O)n1	-19%[15.4 µM]	-14%	5%	14%	i
CNc1nc(-c2c[nH]c3ccccc23)cs1	11%	?	-8%	-28%	i
COc1ccc(S(=O)(=O)Nc2ccc3c(c2)C(=O)N([C@H](C)CO)C[C@H](C)[C@@H](CN(C)C(=O)Nc2ccc(C(F)(F)F)cc2)OCCCC[C@H](C)O3)cc1	-18%	-23%	.	.	?
SMILES	gsp agonist	ALOX12 inh	Mito fusion yeast	gsp antag	FUS yeast rescue
CC(=O)c1cnn(-c2cc(Nc3cccc(Cl)c3)nc(C)n2)c1C	.	-27%	.	.	.
CO[C@H]1[C@H](NC(=O)c2c(F)ccc(C)c2F)c2ccccc2C12CCNCC2	.	48%	.	.	.
NS(=O)(=O)c1ccc(CCNC(=O)C2CCN(S(=O)(=O)c3cnc[nH]3)CC2)cc1	7%	-2%	-2%	9%	25µM*
Cc1cccc(C(=O)NC(=S)Nc2ccccc2C(=O)O)c1	?	40µM*	0%	-13%	i
O=c1c(C(c2c(O)nc3n(c2=O)CCS3)c2cccc3ccccc23)c(O)nc2n1CCS2	3%	32µM*	4%	-2%	i
N#Cc1c(N)sc(=S)c2c1CCCCC2	?	?	7%	20%	?
Cc1ccc2c(c1)C(Cc1nc3ccccc3c(=O)n1C)C(=O)N2Cc1ccccc1 (configuration not stated)	.	-48%	.	.	.
